# Laboratory results: PubChem BioAssay (NCATS)
# Inconclusive results are not listed. Activity calls are given as the source filed them. Calls follow the shape of the dose curve; as a rule, active = well fitted curve in the direction sought with a large enough effect; inconclusive = small, poorly fitted or top-dose-only effect, or another doubt; inactive = no such curve, though single readings can be large or run the other way.
# Assay: KB-8-5-11 P-gp reporter qHTS against the NCATS DSHEA and TCM libraries (AID 1919977); also: 0% is about no effect
# Settings: KB-8-5-11 cells; series mostly up to 26.1 µM; activity change, negative = inhibition: at the top concentration
# From the text: Assay Development and Screening Technology Laboratory (ADST)
# National Center for Advancing Translational Sciences (NCATS), Rockville, MD
# National Institute of Health (NIH), Bethesda, Maryland
# Dietary Supplements and Natural Products have minor oversight of their safety and efficacy. We assembled a collection of Dietary Supplements and Natural Products (DSNP) as well as Traditional Chinese Medicinal (TCM) Plant extracts, which were screened against an in vitro panel of assays, including a liver cytochrome p450 enzyme panel, CAR/PXR signaling pathways, and P-gp transporter assays, to assess their activity. This pipeline facilitated the interrogation of Natural Product-Drug Interaction (NaPDI) through prominent metabolizing pathways. In addition, we compared the activity profiles of the DSNP/TCM substances with those of an approved drug collection. Many of the approved drugs have well-annotated mechanisms of action (MOA) while the MOAs for most of the DSNP and TCM samples remain unknown. Based on the premise that compounds with similar activity profiles tend to share similar targets or MOA, we clustered the library activity profiles to identify overlap with the NCATS Pharmaceutical Collection to predict the MOAs of the DSNP/TCM substances. Overall, we highlight four significant bioactivity profiles (measured by p-values) as examples of this prediction. To assess broad cytotoxicity, we employed screening against a HepG2 cell line. In addition, transporter-mediated drug interactions are utilized in the characterization of DDIs using a P-glycoprotein (P-gp) assays. To profile potential P-gp activity, a differential cell viability was measured against two cell lines: a parental KB-3-1 human cervical adenocarcinoma cell line and the drug-resistant subline KB-8-5-11 that overexpresses P-gp.
# To this end, we profiled both collections for potential CAR and/or PXR activity, employing a previously published 1536-well qHTS assay.
# [1] Lee TD, et al. A High-Throughput Screen of a Library of Therapeutics Identifies Cytotoxic Substrates of P-glycoprotein. Mol Pharmacol. Nov 2019;96(5):629-640. doi:10.1124/mol.119.115964
# PROTOCOL TABLE (as described by Inglese J, Shamu CE and Guy RK. 2007)
# SEQUENCE No. (e.g., 1, 2, 3, etc.); PARAMETER (e.g., Cells, Incubation, Reagent, etc.); VALUE; DESCRIPTION.
# 1; Cells; 5 uL; KB-8-5-11 cells, white solid-bottom tissue treated Greiner plate.
# 2; Incubation; 4 hrs; 37C, 95% humidity, 5% CO2.
# 3; Compounds and control; 23 nL; Kalypsis pin tool (Wako USA) equipped with a 1536-well pin head to transfer to the assay plates.
# 4; Incubation; 72 hrs; 37C, 95% humidity, 5% CO2.
# 5; Reagent; 2.5 uL; CellTiter-Glo.
# 6; Centrifuge; 1000 RPM; 15 seconds.
# 7; Incubation; 30 min; room temperature.
# 8; Read; Luminescence; ViewLux plate reader.
# NOTES (numbers refer to Sequence numbers above)
# 1. P-gp-overexpressing subline KB-8-5-11 were maintained in DMEM (Thermofisher catalog #11965) with 10% FBS and 1% penicillin/streptomycin at 37C in 5% CO2. For KB-8-5-11 cells, colchicine was added to the medium at a concentration of 100 ng/ml (after initial cell attachment). For the screen, assay medium was identical to culture medium except for KB-8-5-11, where colchicine was excluded from the medium. Briefly, 5 uL of cells at 1 x 10^5 cells/mL (500 cells/well) were dispensed into a 1536-well white solid-bottom tissue treated plate (Greiner Bio-One) using a Multidrop Combi dispenser.
# 2. Plates were incubated at 37C, 95% humidity, 5% CO2 for ~4 hours to allow for cell attachment.
# 3. Compounds and intraplate control (Bortezomib; final concentration range 228 pM - 7.5 uM) were transferred (16 nL) via pintool (Wako Automation), for a final concentration of 15.6 nM - 30.0 uM (most substances).
# 4. Plates were incubated for ~72 hours at 37C, 95% humidity, 5% CO2.
# 5. Plates were then dispensed with 2.5 uL of CellTiter-Glo.
# 6. The assay plates were centrifuged for 15 seconds at 1,000 RPM's.
# 7. The plates were incubated for 30-minute at room temperature.
# 8. […]
row,Structure (SMILES),"activity change, negative = inhibition"
1,CCCCC/C=C\C/C=C\C/C=C\CCCCC(=O)O,5.04% [at 3.26 µM] (inactive)
2,C=CCc1ccc2c(c1)OCO2,9.51% (inactive)
3,CC(C)=CCC[C@](C)(OC1OC(COC2OCC(O)C(O)C2O)C(O)C(O)C1O)[C@H]1CC[C@]2(C)[C@@H]1[C@H](O)C[C@@H]1[C@@]3(C)CC[C@H](OC4OC(CO)C(O)C(O)C4OC4OC(CO)C(O)C(O)C4O)C(C)(C)[C@@H]3CC[C@]12C (stereo not given in full),0.652% (inactive)
4,COC1=CC(=O)O[C@@H](/C=C/c2ccc3c(c2)OCO3)C1,-5.24% (inactive)
5,CC1CC[C@]2(C(=O)O)CC[C@]3(C(=O)O)C(=CCC4[C@@]5(C)CC[C@H](OC6OC(C)C(O)C(OC7OC(CO)C(O)C(O)C7O)C6O)C(C)(C)C5CC[C@]43C)C2C1C (stereo not given in full),7.99% [at 14.4 µM] (inactive)
6,CCCCCCCC/C=C\CCCCCCCCCCCC(=O)O,1.08% (inactive)
7,COC1=CC(=O)OC(CCc2ccccc2)C1 (stereo not given),-9.66% (inactive)
8,CC1(C)CC[C@]2(C(=O)O)CC[C@]3(C)C(=CCC4[C@@]5(C)CC[C@H](O)[C@@](C)(CO)C5CC[C@]43C)[C@H]2C1 (stereo not given in full),-3.82% (inactive)
9,O=C(/C=C/c1ccc(O)c(O)c1)O[C@@H]1CC(C(=O)O)=C[C@@H](O)[C@H]1O,-6.19% (inactive)
10,C=C[C@H]1CN2CC[C@@]3(C(=O)Nc4ccccc43)[C@@H]2C[C@@H]1/C(=C\OC)C(=O)OC,-12.2% (inactive)
11,CCCCCC(=O)O,4.8% [at 44.5 µM] (inactive)
12,O=C(OCC1=C[C@@H](O)[C@@H]2C=CO[C@@H](O[C@@H]3O[C@H](CO)[C@@H](O)[C@H](O)[C@H]3O)[C@H]12)c1ccc(O)cc1,8.26% [at 14.4 µM] (inactive)
13,CCCCCC/C=C/CCCCCCCCCC(=O)O,-2.31% (inactive)
14,CC12CC3(O)OC(O1)C1(COC(=O)c4ccc(O)cc4)C3CC21OC1OC(CO)C(O)C(O)C1O (stereo not given),-0.373% (inactive)
15,O=c1cc(-c2ccc(O)c(O)c2)oc2cc(O[C@@H]3O[C@@H](CO)[C@@H](O)[C@@H](O)[C@H]3O)cc(O)c12,-29.5% (inactive)
16,CC(C)(O)[C@@H]1CC[C@](C)([C@@H]2[C@H](O)C[C@]3(C)C4C[C@@H](O[C@H]5O[C@@H](CO)[C@H](O)[C@@H](O)[C@@H]5O)C5C(C)(C)[C@H](O[C@H]6OC[C@H](O)[C@@H](O)[C@@H]6O)CC[C@]56CC46CC[C@@]23C)O1 (stereo not given in full),-4.9% (inactive)
17,C=C1C[C@@]23CC[C@H]4[C@](C)(CCC[C@]4(C)C(=O)O[C@@H]4O[C@H](CO)[C@@H](O)[C@H](O)[C@H]4O)[C@@H]2CC[C@]1(O[C@H]1O[C@@H](CO)[C@H](O)[C@@H](O)[C@@H]1O)C3,-1.91% (inactive)
18,OCCc1ccc(O)cc1,-8.43% [at 44.5 µM] (inactive)
19,CCCCCCCCCCCCCCCCCCCCCC(=O)O,-0.396% (inactive)
20,CCCCCCCC/C=C/CCCCCCCC(=O)O,0.722% (inactive)

row,Structure (SMILES),"activity change, negative = inhibition"
1,CC(C)=CCC[C@](C)(O)[C@H]1CC[C@]2(C)[C@@H]1[C@H](O)CC1[C@@]3(C)CC[C@H](O)C(C)(C)[C@@H]3[C@@H](O[C@@H]3O[C@H](CO)[C@@H](O)[C@H](O)[C@H]3O[C@@H]3O[C@H](CO)[C@@H](O)[C@H](O)[C@H]3O)C[C@]12C (stereo not given in full),-2.18% [at 14.4 µM] (inactive)
2,C=C1CC[C@H](O)CC1=C/C=C1\CCC[C@]2(C)[C@@H]([C@H](C)/C=C/[C@H](C)C(C)C)CC[C@@H]12,-8.65% (inactive)
3,O=Cc1ccccc1O,-3.48% [at 44.5 µM] (inactive)
4,C=C(C)C1CC=C(C)C(O)C1 (stereo not given),-7.03% (inactive)
5,CC(C)=CCC[C@](C)(O[C@@H]1O[C@H](CO)[C@@H](O)[C@H](O)[C@H]1O)[C@H]1CC[C@]2(C)[C@@H]1[C@H](O)C[C@@H]1[C@@]3(C)CC[C@H](O)C(C)(C)[C@@H]3[C@@H](O[C@@H]3O[C@H](CO)[C@@H](O)[C@H](O)[C@H]3O[C@@H]3O[C@@H](C)[C@H](O)[C@@H](O)[C@H]3O)C[C@]12C,5.66% (inactive)
6,CC(=O)O[C@H]1[C@H](O[C@H]2CC[C@]34C[C@]35CC[C@]3(C)[C@@H]([C@@]6(C)CC[C@@H](C(C)(C)O)O6)[C@@H](O)C[C@@]3(C)[C@@H]5C[C@H](O[C@@H]3O[C@H](CO)[C@@H](O)[C@H](O)[C@H]3O)[C@H]4C2(C)C)OC[C@@H](O)[C@@H]1O,0.576% (inactive)
7,CC(C)[C@H](C)CC[C@@H](C)[C@H]1CC[C@H]2[C@@H]3CC=C4C[C@@H](O)CC[C@]4(C)[C@H]3CC[C@]12C,5.24% (inactive)
8,CC[C@@H]1CN2CC[C@]3(C(=O)Nc4ccccc43)[C@@H]2C[C@@H]1/C(=C\OC)C(=O)OC,-17.1% (inactive)
9,C=C1C[C@@]23CC[C@H]4[C@@](C)(CCC[C@@]4(C)C(=O)O[C@@H]4O[C@H](CO)[C@@H](O)[C@H](O)[C@H]4O[C@@H]4O[C@H](CO)[C@@H](O)[C@H](O)[C@H]4O)[C@@H]2CC[C@]1(O[C@@H]1O[C@H](CO)[C@@H](O)[C@H](O)[C@H]1O[C@@H]1O[C@H](CO)[C@@H](O)[C@H](O)[C@H]1O)C3,-1.06% (inactive)
10,CCCCCCC/C=C/C(=O)CCc1ccc(O)c(OC)c1,-9.09% (inactive)
11,CC/C=C\C/C=C\C/C=C\C/C=C\C/C=C\CCCCCC(=O)O,8.8% [at 3.26 µM] (inactive)
12,CC/C=C\C/C=C\C/C=C\C/C=C\CCCCC(=O)O,-0.921% [at 3.26 µM] (inactive)
13,O=C(O[C@@H]1Cc2c(O)cc(O)cc2O[C@H]1c1cc(O)c(O)c(O)c1)c1cc(O)c(O)c(O)c1,-6.08% (inactive)
14,CC(C)(O)[C@@H]1CC[C@](C)([C@H]2[C@@H](O)C[C@@]3(C)[C@@H]4C[C@H](O)[C@H]5C(C)(C)[C@@H](O[C@@H]6OC[C@@H](O)[C@H](O)[C@H]6O[C@@H]6O[C@H](CO)[C@@H](O)[C@H](O)[C@H]6O)CC[C@@]56C[C@@]46CC[C@]23C)O1,3.12% (inactive)
15,CC(C)=CCC/C(C)=C/CC/C(C)=C/CC/C(C)=C/CC1=C(C)C(=O)c2ccccc2C1=O,-16.7% (inactive)
16,CCC(/C=C/[C@@H](C)[C@H]1CCC2C3CC=C4C[C@@H](O)CC[C@]4(C)C3CC[C@@]21C)C(C)C (stereo not given in full),-14% (inactive)
17,CC(C)=CCC[C@](C)(O[C@@H]1O[C@H](CO)[C@@H](O)[C@H](O)[C@H]1O)[C@H]1CC[C@]2(C)[C@@H]1[C@H](O)C[C@@H]1[C@@]3(C)CC[C@H](O[C@@H]4O[C@H](CO)[C@@H](O)[C@H](O)[C@H]4O[C@@H]4O[C@H](CO)[C@@H](O)[C@H](O)[C@H]4O)C(C)(C)[C@@H]3CC[C@]12C,7.73% (inactive)
18,CCCCCCCCC[C@@H](O)CC(=O)CCc1ccc(O)c(OC)c1,-2.12% (inactive)
19,OCC1=C[C@@H](O)[C@@H]2C=CO[C@@H](OC3O[C@H](CO)[C@@H](O)[C@H](O)[C@H]3O)[C@H]12 (stereo not given in full),-3.3% (inactive)
20,CCCCCCCCCCCCCCCCCCCC(=O)O,-6.43% (inactive)
